# From PubChem BioAssay (NCI)
# Values joined by “and” are separate entries in the source; they are usually repeats but may differ in a detail not shown here. Identical values can stand only once. This is part of a sample that, as a whole, favours compounds with a hit. Of some 83,000 tested, about 20% had one in any assay.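 Activity criterion: percent growth below 10, measured after cells in 96-well plates were exposed to a single compound concentration for 48 hours.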 Active and inactive are the calls of the source.
# What was measured:
# Experiment in all cases: NCI-60 one-dose screen, 48 h (100 = growth as untreated, 0 = no growth, -100 = all killed)
# Details in all cases: 10 µM unless noted
# [1] = tested on: SK-MEL-2 melanoma
# [2] = tested on: EKVX NSCLC
# [3] = tested on: SN12C renal
# [4] = tested on: UO-31 renal
# [5] = tested on: TK-10 renal
# [6] = tested on: ACHN renal
# [7] = tested on: CAKI-1 renal
# [8] = tested on: A498 renal
# [9] = tested on: CCRF-CEM leukemia
# [10] = tested on: MOLT-4 leukemia
# [11] = tested on: SR leukemia
# [12] = tested on: RPMI-8226 leukemia
# [13] = tested on: OVCAR-8 ovarian
# [14] = tested on: OVCAR-5 ovarian
# [15] = tested on: OVCAR-4 ovarian
# [16] = tested on: SK-OV-3 ovarian
# [17] = tested on: IGROV1 ovarian
# [18] = tested on: OVCAR-3 ovarian
# [19] = tested on: HS 578T breast
# [20] = tested on: NCI/ADR-RES ovarian
SMILES,growth [1],growth [2],growth [3],growth [4],growth [5],growth [6],growth [7],growth [8],growth [9],growth [10],growth [11],growth [12],growth [13],growth [14],growth [15],growth [16],growth [17],growth [18],growth [19],growth [20]
CN(Cc1ccccc1)c1nc(Cl)c(C2CC(c3ccc4c(c3)OCO4)=NN2c2cc(Cl)cc(Cl)c2)s1 (stereo not given),101% (inactive),95.1% (inactive),99.1% (inactive),87.5% (inactive),119% (inactive),97% (inactive),84.3% (inactive),115% (inactive),97.1% (inactive),107% (inactive),98.6% (inactive),83.7% (inactive),105% (inactive),106% (inactive),90.1% (inactive),92.9% (inactive),95.3% (inactive),103% (inactive),96.5% (inactive),104% (inactive)
O=C1C(Nc2ccc(Cl)cc2)=C(I)C(=O)c2ncccc21,70% (inactive),62.2% (inactive),-22.1% (active),-51% (active),47.5% (inactive),-98.8% (active),-17% (active),99.6% (inactive),6.74% (active),-1.19% (active),4.45% (active),-2.24% (active),-65.1% (active),60.4% (inactive),-91.4% (active),83.3% (inactive),-76.2% (active),-88.3% (active),39.9% (inactive),-0.0242% (active)
COc1ccc(/C=N\Nc2nc(SCC(C)C)nc(-c3ccc(OC)cc3)c2C#N)cc1,87% (inactive),35.1% (inactive),2.1% (active),-53.5% (active),-54.7% (active),-71.7% (active),9.54% (active),-7.9% (active),38.6% (inactive),30.2% (inactive),50.3% (inactive),54.6% (inactive),39.2% (inactive),55.5% (inactive),-60.3% (active),-16.6% (active),-16.3% (active),9.64% (active),8.52% (active),42.2% (inactive)
O=c1c(/C=C/c2ccco2)nnc2sc(Nc3ccc(Cl)cc3)nn12,95.6% (inactive),90.9% (inactive),107% (inactive),79% (inactive),146% (inactive),98.2% (inactive),98.5% (inactive),108% (inactive),98% (inactive),95.7% (inactive),96% (inactive),101% (inactive),101% (inactive),97.1% (inactive),90.7% (inactive),86.4% (inactive),68.8% (inactive),106% (inactive),91% (inactive),102% (inactive)
O=C1/C(=C/c2ccc(-c3cccc(C(F)(F)F)c3)o2)SC(=S)N1CCc1ccc(O)cc1,56.4% (inactive),89% (inactive),75.1% (inactive),52.9% (inactive),94.1% (inactive),87.4% (inactive),53.8% (inactive),65.3% (inactive),14% (inactive),37% (inactive),32.5% (inactive),68.3% (inactive),15.2% (inactive),82.7% (inactive),48.5% (inactive),85.4% (inactive),48.8% (inactive),63.4% (inactive),69.4% (inactive),81.7% (inactive)
Cc1nc2sc(C(=O)Nc3cccc(Cl)c3C)c(N)c2cc1C(O)c1ccccc1 (stereo not given),38.9% (inactive),41.6% (inactive),9.22% (active),40.6% (inactive),49.7% (inactive),22.5% (inactive),30.9% (inactive),-11.6% (active),20.4% (inactive),13% (inactive),7.23% (active),8.08% (active),11.8% (inactive),37.5% (inactive),55.6% (inactive),32.9% (inactive),21.8% (inactive),4.1% (active),23.4% (inactive),3.99% (active)
Cn1cc(-c2nc3c(F)cc4[nH]ncc4c3c3c2CCCC3)c(C(F)F)n1,76.7% (inactive),54.5% (inactive),66.7% (inactive),35.8% (inactive),52.3% (inactive),44.3% (inactive),37% (inactive),33.1% (inactive),4.61% (active),7.32% (active),-16.9% (active),27.7% (inactive),73% (inactive),71.2% (inactive),100% (inactive),37.2% (inactive),51.8% (inactive),84.4% (inactive),40.4% (inactive),77.9% (inactive)
Nc1ccc(-c2nc3ccc4[nH]ncc4c3c3c2CCCC3)cc1F,6.74% (active),33.5% (inactive),27.3% (inactive),-4.24% (active),22.1% (inactive),11.6% (inactive),7.39% (active),-0.345% (active),20.5% (inactive),18.5% (inactive),10.8% (inactive),27.3% (inactive),32.2% (inactive),56.8% (inactive),50.2% (inactive),-28.3% (active),10.9% (inactive),37.3% (inactive),17.1% (inactive),35.6% (inactive)
COc1cc(-c2[nH]ncc2Nc2ccc(Cl)cc2)cc(OC)c1OC,112% (inactive),45.4% (inactive),89.9% (inactive),42.9% (inactive),67.8% (inactive),78.9% (inactive),-14.8% (active),68.9% (inactive),54.9% (inactive),50.9% (inactive),67.7% (inactive),21.1% (inactive),67.5% (inactive),75.7% (inactive),71.6% (inactive),64.3% (inactive),69.8% (inactive),86.1% (inactive),66% (inactive),61.7% (inactive)
CCOC(=O)c1cc2c(n1Cc1cc(OC)cc(OC)c1Br)-c1nc(NC(C)=O)sc1CCC2,82.6% (inactive),58.6% (inactive),77.5% (inactive),51.8% (inactive),94.4% (inactive),91.2% (inactive),67.3% (inactive),55.8% (inactive),56.3% (inactive),46.7% (inactive),58.9% (inactive),60.5% (inactive),64.9% (inactive),115% (inactive),73.4% (inactive),82.1% (inactive),87.5% (inactive),81.4% (inactive),64.6% (inactive),78.6% (inactive)
COc1ccc(-c2cc(=O)c3c(O)cc(O)cc3o2)cc1,116% (inactive),103% (inactive),102% (inactive) and 82% (inactive),-74.8% (active) and 92.7% (inactive),119% (inactive) and 104% (inactive),97.5% (inactive) and 97.2% (inactive),108% (inactive) and 105% (inactive),97.5% (inactive),94.2% (inactive) and 86.6% (inactive),76.4% (inactive) and 85.6% (inactive),59.9% (inactive) and 69.1% (inactive),87.6% (inactive) and 87.3% (inactive),103% (inactive) and 90.2% (inactive),112% (inactive) and 130% (inactive),118% (inactive) and 102% (inactive),112% (inactive) and 135% (inactive),125% (inactive) and 113% (inactive),112% (inactive) and 81% (inactive),120% (inactive) and 97% (inactive),99.6% (inactive) and 99.1% (inactive)
